Assay [1] concerns the target Nuclear receptor coactivator 3 (Homo sapiens) (UniProt Q9Y6Q9). Kind of assay: NCOA3 GAL4-fusion reporter inhibition – cell-based, luminescence, quadruplicate, confirmation (AID 588792).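 Note: 0% = DMSO treated cells and 100% = gossypol at 36 µM.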 Conditions: HEK293 GAL4-SRC3 luciferase reporter, at 3.6 µM, active compounds read high. Background: Reporter assays use an easily measured gene product as a stand-in for the process of interest.

For assay [2], the system named is transactivating tegument protein VP16 (Human herpesvirus 1), Gal4-VP16 luciferase reporter. Kind of assay: repression of VP16-driven luciferase reporter – cell-based, luminescence, high throughput, counter-screen for SRC3 inhibitor project (AID 588794; in the data active = inhibition above about 30%). Conditions: mammalian cells, at 3.6 µM, active compounds read high.

Each structure is given as a SMILES string. A number with no mark means an inactive call. Calls of active or inactive are those of the source.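 Rule for the calls, unless noted: active = mean inhibition over 43.08%, the solvent-only control mean plus 3 SD; inactive = the rest.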

Nuclear receptor coactivator 3 (Homo sapiens), sequence (Q9Y6Q9 whole entry, looked up, the tested form may be a part): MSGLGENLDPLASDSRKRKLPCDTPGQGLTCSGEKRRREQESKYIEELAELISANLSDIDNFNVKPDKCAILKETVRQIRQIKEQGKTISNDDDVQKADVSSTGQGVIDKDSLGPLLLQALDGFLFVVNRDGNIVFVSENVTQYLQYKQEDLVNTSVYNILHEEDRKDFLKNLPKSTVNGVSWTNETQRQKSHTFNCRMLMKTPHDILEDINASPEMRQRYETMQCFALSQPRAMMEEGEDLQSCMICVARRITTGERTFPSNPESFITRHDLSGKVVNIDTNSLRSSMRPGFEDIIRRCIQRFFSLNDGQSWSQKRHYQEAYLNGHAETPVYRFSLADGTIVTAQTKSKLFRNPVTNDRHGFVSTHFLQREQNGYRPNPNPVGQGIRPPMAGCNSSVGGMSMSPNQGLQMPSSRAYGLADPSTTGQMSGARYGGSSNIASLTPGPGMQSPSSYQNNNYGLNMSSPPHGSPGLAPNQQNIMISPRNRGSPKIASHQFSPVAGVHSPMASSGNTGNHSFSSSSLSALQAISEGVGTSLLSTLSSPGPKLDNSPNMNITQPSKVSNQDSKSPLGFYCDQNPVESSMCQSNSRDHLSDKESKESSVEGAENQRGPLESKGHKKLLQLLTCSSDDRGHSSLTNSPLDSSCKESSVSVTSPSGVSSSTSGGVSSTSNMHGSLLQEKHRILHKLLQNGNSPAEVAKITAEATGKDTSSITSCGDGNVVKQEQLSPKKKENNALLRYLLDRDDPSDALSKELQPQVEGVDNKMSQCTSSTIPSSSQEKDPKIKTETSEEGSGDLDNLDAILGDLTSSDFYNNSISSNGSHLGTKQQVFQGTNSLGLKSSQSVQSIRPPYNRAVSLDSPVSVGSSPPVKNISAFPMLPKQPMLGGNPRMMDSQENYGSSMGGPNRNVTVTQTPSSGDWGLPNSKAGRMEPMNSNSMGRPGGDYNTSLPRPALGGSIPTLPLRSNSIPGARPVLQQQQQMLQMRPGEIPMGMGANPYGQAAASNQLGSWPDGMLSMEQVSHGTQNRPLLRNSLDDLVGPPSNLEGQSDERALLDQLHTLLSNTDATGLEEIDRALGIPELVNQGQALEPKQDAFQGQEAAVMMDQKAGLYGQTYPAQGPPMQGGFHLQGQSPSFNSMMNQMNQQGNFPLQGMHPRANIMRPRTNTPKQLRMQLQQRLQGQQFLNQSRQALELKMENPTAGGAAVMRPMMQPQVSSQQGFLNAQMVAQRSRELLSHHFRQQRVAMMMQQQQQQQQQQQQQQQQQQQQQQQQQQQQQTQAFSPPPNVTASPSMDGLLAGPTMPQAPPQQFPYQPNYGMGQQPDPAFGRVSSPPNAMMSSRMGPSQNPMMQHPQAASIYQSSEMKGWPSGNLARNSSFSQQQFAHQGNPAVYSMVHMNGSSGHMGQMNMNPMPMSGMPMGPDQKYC

The inhibition is the change of the read-out against control, counted positive when it falls. With `COc1cccc(C(=O)/C=C/c2ccc(OCC#N)c(OC)c2)c1`, the inhibition is 22.2% in assay [1] and 23.2% in assay [2].
For the compound `COc1cccc2[nH]c(=O)c(-c3ccccc3)cc12`, the inhibition in assay [1] was -103%; in assay [2], -36.1%.
The like results for `CC(C)c1ccc(NC(=O)C2CCCN(S(=O)(=O)c3cccnc3)C2)cc1` (centres undefined) were, in that order, -12.3% and 4.41%.
The like results for `C/C(N)=C(/C#N)C(=O)COC(=O)c1ccc(C#N)cc1` were, in that order, -7.91% and -0.63%.
Consider `O=C(c1ccc(Cl)cc1)C(Cn1cncn1)C(Sc1ccccc1)c1ccccc1` (centres undefined), for which the inhibition was 14.8% in assay [1] and 20.1% in assay [2].
Take `Cc1cccn2c(CNCC3(c4ccccc4)CCCC3)c(C(=O)N3CCOCC3)nc12`: the inhibition in assay [1] is 7.17%; in assay [2] it was 6.26%.
On to `COc1ccc(C(=O)C2CCCN(Cc3cccn3-c3ccccn3)C2)c(C)c1` (centres undefined), for which the inhibition was 26.1% in assay [1] and 9.76% in assay [2].
In the same order, the values of `CCCCNC(=O)c1onc(CSc2cc(C)cc(C)c2)c1C(=O)NCCCC` are 7.83% and 4.86%.
For the compound `CC(=O)N1CCCc2cc(S(=O)(=O)N3CCCC(C(=O)NCc4ccc(Cl)cc4)C3)ccc21` (centres undefined), the figures for the inhibition in assay [1] and in assay [2] were 4.47% and 9.17%, respectively.
The like results for `Cc1ccc(S(=O)(=O)N2CCOCC2)cc1C(=O)Nc1cc(S(=O)(=O)N2CCCCC2)ccc1O` were, in that order, -2.21% and -4.27%.
In the same order, the values of `CCCc1nn(C)c(C(=O)Nc2cccc(Cl)c2)c1Cl` are 15% and 0.8%.
As to `COc1ccc(CNC(=O)c2ccc(Cl)c(S(=O)(=O)N3CCOCC3)c2)cc1OC`, the inhibition in assay [1] was 12.8%; in assay [2], 27.5%.
In the same order, the values of `CC1=[N+]([O-])C(C)(C)CC(C)(C)c2ccccc21` are 3.29% and 6.25%.
The like results for `Cc1ccc(S(=O)(=O)N(C)c2ccc(OCC(=O)OCc3c(C)noc3C)cc2)cc1` were, in that order, -4.68% and -6.86%.
Consider `Cn1nc(C(F)(F)F)c(-c2ccc(Br)cc2)c1NC(=O)c1ccco1`, for which the inhibition in assay [1] was 7.4%; in assay [2] it was -1.15%.
For `CCN1C/C(=C\c2cccc([N+](=O)[O-])c2)C(=O)/C(=C/c2cccc([N+](=O)[O-])c2)C1`, the inhibition is -110% in assay [1] and 80.6% (active) in assay [2].
The like results for `COc1cc(NC(=O)c2cccs2)c(C(=O)OCC(=O)c2cc(C)n(-c3ccc(F)cc3)c2C)cc1OC` were, in that order, 5.85% and 2.26%.
The like results for `Cc1cc(Br)ccc1NC(=O)c1cnc(N2CCN(c3ccccn3)CC2)c2ccccc12` were, in that order, 15.6% and 15.2%.
The like results for `C=CCSc1nc2ccccc2n1C(=O)/C=C/c1cc(OC)c(OC)c(OC)c1` were, in that order, -6.27% and -10.3%.
Regarding `CC(C)(CC(=O)O)CC(=O)Nc1ccc(Oc2ccc(C(C)(C)C)cc2)nc1`, the inhibition is 3.47% in assay [1] and 0.08% in assay [2].
Regarding `O=C1N=C(N2CCN(c3ccccc3)CC2)S/C1=C\c1cn[nH]c1-c1ccccc1`, the results for the inhibition in assay [1] and in assay [2] were 8.51% and 2.8%, respectively.
Consider `C=CCSc1nsc(NC(=O)Nc2ccc(F)cc2)n1`, for which the results for the inhibition in assay [1] and in assay [2] were -4.43% and -4.12%, respectively.
As to `COc1cc(C=CC(=O)c2ccccc2)cc(OC)c1OC`, the values for the inhibition in assay [1] and in assay [2] were 28.4% and 30.1% (active), respectively.
Regarding `Cc1nc2cc(F)ccc2n1C1CCN(S(=O)(=O)c2ccccc2)CC1`, the values for the inhibition in assay [1] and in assay [2] were 14.1% and 15.3%, respectively.
`O=C(c1ccc(S(=O)(=O)Nc2cccc(C(F)(F)F)c2)cc1)N1CCC1`: the inhibition in assay [1] was -2.7%; in assay [2], -5.66%.
In the same order, the values of `COc1ccc(NC(=O)c2ccc(-c3ccccc3)cc2)cc1S(=O)(=O)N1CCOCC1` are 12% and 34.6% (active).
For `C=C[C@@H]1c2c(F)cccc2N(S(=O)(=O)c2ccc(C)cc2)[C@H](c2ccc(OC(C)=O)cc2)C1(C#N)C#N`, the inhibition in assay [1] is 10.4%; in assay [2], 3.61%.
In the same order, the values of `O=C(C[n+]1ccccc1)NNc1ccccc1` are 33.2% and 47.4% (active).
As to `C/C(=N\NC(N)=S)C1C2C3CC4C5CC(C42)C1C53` (centres undefined), the values for the inhibition in assay [1] and in assay [2] were 28.5% and 30% (active), respectively.
The like results for `COc1ccc(C(C(=O)NC2CCCCC2)N(C(=O)CCl)c2ccc(OC)cc2)cc1` (centres undefined) were, in that order, 64.4% (active) and 27.2%.
For the compound `Cn1c(=O)n(C)c2cc(NS(=O)(=O)c3ccc(C(C)(C)C)cc3)ccc21`, the inhibition in assay [1] was 16.6%; in assay [2], 14.9%.
In the same order, the values of `CCN(C(=O)c1cnc(OC)cc1C(F)(F)F)c1ccc(Cl)cc1` are 9.44% and 4.62%.
In the same order, the values of `O=C(CN1C(=O)c2ccccc2S1(=O)=O)c1ccc(F)cc1` are -13.1% and 17.6%.
In the same order, the values of `COCCN(CCOC)S(=O)(=O)c1ccc(C(=O)Nc2nc3c(s2)CCc2ccccc2-3)cc1` are 0.71% and 0.01%.
`CC(C)COc1ccc(C(=O)Nc2sc3c(c2C(=O)O)CC(C)(C)OC3)cc1`: the inhibition in assay [1] is 45.4% (active); in assay [2], 68.5% (active).
The like results for `Cc1cc(C)n(Cc2ccc(NC(=O)c3ccc(COc4ccccc4Br)cc3)cc2)n1` were, in that order, -0.48% and 20.2%.
The like results for `Cc1nc(SCC(=O)NCc2ccc3c(c2)OCO3)c(C#N)c2c1CCCC2` were, in that order, -21.9% and -7.85%.
`COc1ccc(NC(=O)c2sc(=O)n(Cc3ccccc3C#N)c2C)cc1OC`: the inhibition in assay [1] was 7.52%; in assay [2] it was 31.8% (active).
Take `CCSc1nnc(NC(=O)C(CC)(C(F)(F)F)C(F)(F)F)s1`: the inhibition in assay [1] is 7.54%; in assay [2], 19.6%.
In the same order, the values of `Cc1cc[n+](C(C)C(=O)c2ccc(-c3ccccc3)cc2)cc1` (centres undefined) are 8.52% and 32% (active).
Consider `CC1CCCCC12NC(=O)N(CC(=O)N1CCN(Cc3ccc(C#N)cc3)CC1)C2=O` (centres undefined), for which the inhibition in assay [1] is -3.89%; in assay [2], 6.63%.
The like results for `CC(=O)Nc1ccc(OCC(O)Cn2c3ccccc3c3ccccc32)c(C)c1` (centres undefined) were, in that order, -0.56% and -0.54%.
The like results for `CN1CCCC(n2nc(Cc3ccc(Cl)cc3)c3ccccc3c2=O)CC1` (centres undefined) were, in that order, 10.3% and 2.25%.
In the same order, the values of `Nc1[nH]nc2nc(-c3ccccc3)[nH]c(=O)c12` are -11.1% and -4.28%.
With `CC1CCc2sc3ncnc(N4CCOCC4)c3c2C1` (centres undefined), the inhibition is 32.5% in assay [1] and 29.8% (active) in assay [2].
In the same order, the values of `Cc1ccc(-c2c[n+]3c(n2-c2ccccc2)SCC3)cc1` are 8.17% and 24.7%.
The like results for `Cn1nc(CC(=O)Nc2ccc3c(c2)OCCO3)c2ccccc2c1=O` were, in that order, 9.58% and 34% (active).
In the same order, the values of `CCCCn1c(/N=C/c2ccc(N(C)C)cc2)nc2ccccc21` are -1.05% and -4%.
As for `C/C(=N\NC(=O)C1COc2ccccc2O1)c1ccccn1` (centres undefined), the inhibition is -12.8% in assay [1] and 19.6% in assay [2].
In the same order, the values of `CC(C)(C)OC(=O)NCc1ccc(CNC(=O)c2[nH]cnc2C(=O)NC2CCN(C(=O)OC(C)(C)C)CC2)cc1` are 4.73% and -0.72%.
On to `Clc1ccc(-c2c[n+](Cc3ccc(Cl)cc3Cl)c3n2CCCCC3)cc1`, for which the inhibition is 6.98% in assay [1] and 10.8% in assay [2].
`COc1ccc(C(C)=O)cc1CSc1nnc(Nc2ccccc2)s1`: the inhibition in assay [1] is 9.88%; in assay [2] it was 19.3%.
For `Cc1ccccc1NC(=O)C(=Cc1ccc(C(=O)O)cc1)C(=O)Nc1ccccc1C`, the inhibition in assay [1] was 27.8%; in assay [2], 43.2% (active).
`COc1ccc2[nH]c(C(=O)N/N=C/c3ccc(O)cc3O)cc2c1`: the inhibition in assay [1] is 54.5% (active); in assay [2] it was 45.9% (active).
With `CCCC(=O)NC(c1ccc(C(C)C)cc1)c1ccc2cccnc2c1O` (centres undefined), the inhibition was 74.5% (active) in assay [1] and 73.2% (active) in assay [2].
In the same order, the values of `O=C(N/N=C/c1cc(Cl)ccc1O)c1ccncc1` are 16.7% and 35.7% (active).
Turning to `O=C(Nc1nc(-c2ccccn2)cs1)c1ccc(F)c(S(=O)(=O)N2CCOCC2)c1`, the inhibition is 28% in assay [1] and 33.5% (active) in assay [2].
Consider `COc1ccc(Nc2nc(-c3ccccc3)nc3ccccc23)cc1S(=O)(=O)N1CCOCC1`, for which the inhibition in assay [1] was 7.91%; in assay [2] it was 1.3%.
In the same order, the values of `Cc1cc(C)nc(/N=C(\N)Nc2ccc(OCCC(C)C)cc2)n1` are -1.86% and 23.4%.
Consider `CCOC(=O)c1c(NC(=S)N2CCN(C)CC2)sc2c1CCN(C(=O)OCC)C2`, for which the inhibition was 35.5% in assay [1] and 40.1% (active) in assay [2].
Turning to `COc1cc(C2C(C#N)=C(SC)NC3=C2C(=O)CCC3)ccc1O` (centres undefined), the inhibition in assay [1] was 20.9%; in assay [2] it was 14.7%.
On to `CC(=O)c1c(C)[nH]c(C(=O)CSc2nc3ccccc3n2C)c1C`, for which the inhibition in assay [1] is 2.74%; in assay [2], 11.8%.
Regarding `NC(=S)Nc1cc(Cl)cc(Cl)c1`, the inhibition is 23.7% in assay [1] and 20.4% in assay [2].
As for `Cc1ccc(S(=O)(=O)NCC(=O)N(c2ccccc2)C(C(=O)NCc2ccccc2)c2ccco2)cc1` (centres undefined), the inhibition was -2.76% in assay [1] and 4.99% in assay [2].
The like results for `NC(=S)NN=C(Cc1ccccc1)Cc1ccccc1` were, in that order, 22.4% and 15.6%.
As for `COc1cc(/C=C(/C(=O)c2cccs2)c2nc3ccccc3[nH]2)cc(OC)c1O`, the inhibition in assay [1] is 31.4%; in assay [2], 12.1%.
In the same order, the values of `C/C(=N\NC(=S)Nc1cc(S(=O)(=O)N2CCOCC2)ccc1Cl)c1ccccc1F` are 31.8% and 28.8%.
In the case of `O=[N+]([O-])c1cc(S(=O)(=O)NCCN2CCOCC2)ccc1Sc1nnnn1-c1ccccc1`, the inhibition is 12.9% in assay [1] and -10.3% in assay [2].
In the same order, the values of `NC(=S)NNc1ccc(Cl)c(Cl)c1` are 12.7% and -0.23%.
The like results for `N#C/C(C(N)=O)=C1/CCc2ccccc2N1` were, in that order, 21.2% and -2.45%.
Consider `Cc1ccc(-n2c(Cl)c(Cl)nc(Cl)c2=O)cc1`, for which the results for the inhibition in assay [1] and in assay [2] were 45.3% (active) and 17.9%, respectively.
The like results for `O=S(=O)(c1ccccc1)c1nc(Nc2cccc(O)c2)sc1Cl` were, in that order, -4.35% and 0.89%.

Values taken from PubChem BioAssay.
